{"source": "PubChem BioAssay (Tox21)", "note": "Results filed as inconclusive are left out. Where a call stands in place of a potency, no number is given. A number with no mark means an inactive call. Calls of active or inactive are those of the source. Calls come from the whole dose curve. Potency is the fitted concentration of half-maximal effect.", "data": [{"molecular_target": "Peroxisome proliferator-activated receptor gamma (Homo sapiens) (UniProt P37231)", "sequence (P37231 whole entry, looked up)": "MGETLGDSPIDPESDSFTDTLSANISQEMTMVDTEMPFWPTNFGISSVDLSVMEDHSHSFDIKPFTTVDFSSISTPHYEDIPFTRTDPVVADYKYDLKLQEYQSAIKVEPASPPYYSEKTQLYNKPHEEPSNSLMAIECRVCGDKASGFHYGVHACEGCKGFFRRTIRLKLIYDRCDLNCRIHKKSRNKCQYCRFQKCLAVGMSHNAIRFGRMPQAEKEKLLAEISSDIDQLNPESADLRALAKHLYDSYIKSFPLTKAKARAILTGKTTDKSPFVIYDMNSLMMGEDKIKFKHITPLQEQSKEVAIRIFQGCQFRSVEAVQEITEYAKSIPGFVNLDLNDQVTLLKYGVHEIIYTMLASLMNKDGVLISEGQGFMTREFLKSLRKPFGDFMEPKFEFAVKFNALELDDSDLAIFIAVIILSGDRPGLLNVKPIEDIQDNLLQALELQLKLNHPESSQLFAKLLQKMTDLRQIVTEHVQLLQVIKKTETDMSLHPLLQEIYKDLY", "assay": "qHTS assay to identify small molecule antagonists of the peroxisome proliferator-activated receptor gamma (PPARg) signaling pathway (AID 743191); note: nearly all actives have a fitted effect of over 30% in size", "conditions": "HEK293H PPARg-UAS-bla, beta-lactamase ratio, antagonist, 17 h; series mostly up to 62.6 µM", "source_text": "U.S. Tox21 Program National Center for Advancing Translational Sciences [NCATS] NIH Chemical Genomics Center [NCGC] U.S. Environmental Protection Agency [EPA] National Institutes of Environmental Health Sciences [NIEHS] National Toxicology Program [NTP] U.S. Food and Drug Administration [FDA] Tox21 Assay Overview: The peroxisome proliferator-activated receptors (PPARs) are lipid-activated transcription factors of the nuclear receptor superfamily with three distinct subtypes namely PPAR alpha, PPAR delta (also called PPAR beta) and PPAR gamma (PPARg). All these subtypes heterodimerize with Retinoid X receptor (RXR) and these heterodimers regulate transcription of various genes. PPAR-gamma receptor (glitazone receptor) is involved in the regulation of glucose and lipid metabolism. To identify the compounds that inhibit PPAR-gamma signaling, GeneBLAzer PPAR gamma UAS-bla HEK293H cell line (Invitrogen, Carlsbad, CA, USA) containing a beta-lactamase reporter gene under control of an Upstream Activator Sequence (UAS) was used to screen the Tox21 compound library.\nTox21 Assay Protocol Summary: PPARg-bla cells were dispensed at 3000 cells/6uL/well in 1536-well black wall/clear bottom plates using a Multidrop Combi (Thermo Fisher Scientific, Waltham, MA) dispenser. After the assay plates were incubated at 37C and 5% CO2 for 5 h, 23 nL of compounds dissolved in DMSO, positive controls or DMSO only was transferred to the assay plate by a Pintool station (Kalypsys, San Diego, CA). The assay plates were incubated at 37C for 17 h. After 1 uL of LiveBLAzerTM B/G FRET substrate was added using a Bioraptr Flying Reagent Dispenser (FRD) workstation (Beckman Coulter, Indianapolis, IN, USA), the plates were incubated at room temperature for 1 h, and fluorescence intensity was measured by an Envision plate reader (PerkinElmer, Shelton, CT).", "values": [{"compound": "OCc1ccc(Cl)cc1Cl", "Potency": "inactive"}, {"compound": "N#CCC(=O)O", "Potency": "inactive"}, {"compound": "O=c1c(O)c(-c2ccc(O)c(O)c2)oc2cc(O)cc(O)c12", "Potency": "inactive"}, {"compound": "O=C(Cl)c1ccc(C(=O)Cl)cc1", "Potency": "inactive"}, {"compound": "COC(=O)OC", "Potency": "inactive"}, {"compound": "CC1=CC(=O)CC(C)(C)C1", "Potency": "inactive"}, {"compound": "NC(=O)c1ncn([C@@H]2O[C@H](CO)[C@@H](O)[C@H]2O)n1", "Potency": "inactive"}, {"compound": "CN=C(NC#N)NCCSCc1nc[nH]c1C", "Potency": "inactive"}, {"compound": "OCC(O)CS", "note": "(stereo not given)", "Potency": "inactive"}, {"compound": "C1CCCNCC1", "Potency": "inactive"}, {"compound": "O=C1OC(=O)c2c(Cl)c(Cl)c(Cl)c(Cl)c21", "Potency": "inactive"}, {"compound": "CC(COCC(C)OC(=O)c1ccccc1)OC(=O)c1ccccc1", "note": "(stereo not given)", "Potency": "inactive"}, {"compound": "O=C1O[C@H]([C@H](O)CO)C(O)=C1O", "Potency": "inactive"}, {"compound": "CCCCCC(C)=O", "Potency": "inactive"}, {"compound": "CCCCCNCCCCC", "Potency": "inactive"}, {"compound": "OB(O)O", "Potency": "inactive"}, {"compound": "CCCOCC(C)O", "note": "(stereo not given)", "Potency": "inactive"}, {"compound": "COc1ccc(N)c(OC)c1", "Potency": "inactive"}, {"compound": "Cc1ccc(Cl)cc1", "Potency": "inactive"}, {"compound": "Cc1ccncc1", "Potency": "inactive"}, {"compound": "O=[N+]([O-])c1ccccc1C(F)(F)F", "Potency": "inactive"}, {"compound": "C[n+]1ccn(CCO)c1", "Potency": "inactive"}, {"compound": "C[Si](C)(C)N[Si](C)(C)C", "Potency": "inactive"}, {"compound": "O=C(O)C1=NN(c2ccc(S(=O)(=O)O)cc2)C(=O)C1", "Potency": "inactive"}, {"compound": "Cc1cc(CC(=O)O)n(C)c1C(=O)c1ccc(Cl)cc1", "Potency": "inactive"}, {"compound": "CC(=O)C(C)C", "Potency": "inactive"}, {"compound": "c1cnc2c(c1)ccc1cccnc12", "Potency": "1560 nM (active)"}, {"compound": "C=C(CC(=O)O)C(=O)O", "Potency": "inactive"}, {"compound": "Nc1cccc(N)n1", "Potency": "inactive"}, {"compound": "Oc1ccc(Cc2ccccc2O)cc1", "Potency": "inactive"}, {"compound": "CC(=O)OC/C=C(\\C)CCC=C(C)C", "Potency": "inactive"}, {"compound": "Cc1ccc([N+](=O)[O-])cc1N", "Potency": "inactive"}, {"compound": "OC1CCCCC1", "Potency": "inactive"}, {"compound": "CC(O)CNCC(C)O", "note": "(stereo not given)", "Potency": "inactive"}, {"compound": "O=C1CCCCCCCCCCC1", "Potency": "inactive"}, {"compound": "CC(=O)OCCC(C)C", "Potency": "inactive"}, {"compound": "CCCCCCCCCCCC(=O)N(C)CC(=O)O", "ratio activity, negative = inhibition": "4.34% [at 5.95 µM]"}, {"compound": "COc1c(Cl)ccc(Cl)c1C(=O)O", "Potency": "inactive"}, {"compound": "C=C1C[C@]23C[C@@]1(O)CC[C@H]2[C@@]12C=C[C@H](O)[C@@](C)(C(=O)O1)[C@H]2[C@@H]3C(=O)O", "Potency": "inactive"}, {"compound": "CCCOC(=O)NCCCN(C)C", "Potency": "inactive"}]}]}
